Source: PubChem BioAssay (several laboratories)
This is one part of a sample in which hits are shown more often than they occur.
BoNT A protease – inhibitors of Botulinum neurotoxin A light chain protease | multiplex microsphere protease substrate cleavage, flow cytometry | inhibition, % at 10 µM | 360,000 compounds, 0.17% hits | AID 588499; note: plate controls were buffer without enzyme for full effect and enzyme alone for no effect
Anthrax LF prot – blocks Bacillus anthracis lethal factor protease; inhibition, % at 10 µM; P15917; multiplex microsphere protease cleavage assay, LF; 360,000 compounds, 0.12% hits; note: plate controls were buffer without enzyme for full effect and enzyme alone for no effect
BoNT F protease – blocks Botulinum neurotoxin F light chain protease; Multiplex microsphere protease cleavage assay, flow cytometry; 360,000 compounds, 0.22% hits; inhibition, % at 10 µM; in the data active = inhibition above about 35%, passing the limit was not always enough; inconclusive = no clear call, values can overlap the other calls; note: plate controls were buffer without enzyme for full effect and enzyme alone for no effect
TcdB inh – blocks C. difficile toxin B glycohydrolase activity; P18177; inhibition, % at 9.99 µM; TcdB glycohydrolase enzymatic assay, plate reader; 350,000 compounds, 0.24% hits; in the data active = inhibition above about 10%
Autofluor counter – compound fluorescence in toxin protease inhibitor counterscreen; compound autofluorescence counterscreen, microsphere flow cytometry; stronger effect = higher value; fluorescence intensity (concentration not given with the values); 360,000 compounds, 3.1% hits; AID 624483; in the data active = fluorescence intensity above about 16000; inconclusive = no clear call, values can overlap the other calls
Starred values were filed as active, the others as inactive; u = inconclusive; x = no result given. Cut-off read from the data, not from the text of the source, unless noted: active = inhibition above about 30%; inconclusive = no clear call, values can overlap the other calls; inactive = below that.

SMILES	BoNT A protease	Anthrax LF prot	BoNT F protease	TcdB inh	Autofluor counter
Clc1ccc(OCc2nnc(-c3ccccc3Br)o2)cc1	0	-6	0	x	16365*
CCN(CC)CCCN=C(C)c1c(O)n(-c2ccccc2)c(=O)[nH]c1=O	u	-2	0	x	22362*
O=C(C[C@@H]1C=C[C@H](NC(=O)CC2CC2)[C@@H](CO)O1)NCc1ccc(Cl)cc1	x	x	x	-4	x
Cn1nnnc1SCc1ccc(C(=O)Nc2nccs2)cc1	-2	-3	-2	x	24214*
COc1ccc(CN(C)C[C@@H]2Oc3c(NS(=O)(=O)c4c(C)noc4C)cccc3C(=O)N([C@H](C)CO)C[C@@H]2C)cc1	x	x	x	0	x
COc1ccccc1NC(=O)N[C@H]1CC[C@@H](CC(=O)NCc2ccc(Cl)c(Cl)c2)O[C@@H]1CO	x	x	x	1	x
C[C@H]1CN([C@@H](C)CO)C(=O)Cc2cc(NC(=O)Cc3ccccc3)ccc2O[C@@H]1CN(C)C(=O)Nc1ccc(C(F)(F)F)cc1	x	x	x	-2	x
O=C(C1CCCC1)N1CC2(C1)[C@@H](c1ccccc1)[C@@H](CO)N2C(=O)NC1CCCC1	x	x	x	-2	x
CC(C)C(=O)NC(C)C(c1cccs1)N1CCN(C)CC1 (stereo unspecified)	-3	-3	-3	0	23161*
CC(=O)Nc1ccc(C(=O)O)cc1	0	-1	10	0	6057
S=c1[nH]c2ncccc2o1	0	1	2	-1	22317*
Cc1ccc(NC(=O)OCC(F)(F)C(F)F)cc1NC(=O)OCC(F)(F)C(F)F	u	-9	-8	x	21692*
O=C1Nc2cc(Cl)ccc2C1(N1CCNCC1)C(F)(F)F (stereo unspecified)	2	-7	-1	x	18877*
CO[C@H]1CN(C)C(=O)c2ccc(NC(=O)NC(C)C)cc2OC[C@@H](C)N(S(C)(=O)=O)C[C@@H]1C	x	x	x	1	x
Cc1nnc(SCC(=O)Nc2nc(C(C)(C)C)cs2)s1	u	1	-3	x	21050*
CCCOc1ccc(C(=O)N/N=C/c2ccc(-c3ccc(S(=O)(=O)Nc4ncccn4)cc3)o2)cc1	u	-1	-9	x	22659*
Cc1noc(C)c1NC(=O)Nc1ccc2c(c1)C(=O)N([C@@H](C)CO)C[C@H](C)[C@@H](CN(C)Cc1ccc(Oc3ccccc3)cc1)O2	x	x	x	-1	x
C[C@H]1CCCCO[C@H](CN(C)CC2CCCCC2)[C@@H](C)CN([C@@H](C)CO)C(=O)c2cc(NC(=O)Nc3ccc4c(c3)OCO4)ccc2O1	x	x	x	-1	x
CCN1C(=O)/C(=C\N2CCN(c3ccc(F)cc3)CC2)SC1=S	u	-1	-2	3	16210*
O=C(O)C[C@H]1CC[C@@H]2[C@H](COC[C@@H](O)CN2S(=O)(=O)c2ccc(F)cc2)O1	x	x	x	1	x
O=C(Nc1cc(C(=O)N2CCCC2)ccc1N1CCCC1)c1ccccc1F	0	0	-2	x	9877
O=C(O)CCCC(=O)Nc1ccc(Br)cc1	0	-1	0	x	23089*
CCOc1cc2[nH]c(=S)n(Cc3ccc(C(=O)O)cc3)c(=O)c2cc1OCC	-1	-2	-15	1	3991
Cc1ccc2nsnc2c1S(=O)(=O)N1CCOCC1	-2	-4	-3	x	22875*
CCn1c(SCc2cccc(C)c2)nnc1-c1ccccc1	u	-1	-2	x	23697*
SMILES	BoNT A protease	Anthrax LF prot	BoNT F protease	TcdB inh	Autofluor counter
O=C(N/C(=C\c1ccccc1)C(=O)N1CCOCC1)c1ccccc1Cl	-142	-33	-223	1	42511*
Cc1ccc(N(C(C)C(=O)N2CCCCC2)S(C)(=O)=O)cc1C (stereo unspecified)	2	2	4	x	22154*
Cc1ccc(C(=O)Nc2ccc(Br)c(C(F)(F)F)c2)cc1	-1	-1	-4	x	16589*
C=CCn1c(CCC)nc2ccccc21	0	0	0	-1	4013
C[C@@H]1CCCCO[C@@H](CN(C)S(C)(=O)=O)[C@@H](C)CN([C@H](C)CO)C(=O)c2cc(NC(=O)CCCN(C)C)ccc2O1	x	x	x	0	x
COc1nc(OCC#N)nc(N2CCCCC2)n1	-1	-4	2	0	4275
COc1ccc(N2C(=O)CC(N3CCC(O)(c4ccc(Cl)cc4)CC3)C2=O)cc1 (stereo unspecified)	u	-2	-6	x	16898*
O=C(NCC[C@H]1CC[C@H](NC(=O)C2CCC2)[C@H](CO)O1)Nc1ccc(Cl)cc1	x	x	x	-2	x
Cc1ccc(NC(=O)C2CCN(S(C)(=O)=O)CC2)cc1	u	3	-9	x	22760*
COCn1c(-c2ccc(OC)c(OC)c2)nc2ccccc21	0	-15	-3	x	9407
O=C1NN(c2ccccc2)C(=O)/C1=C\c1ccccc1OCC(=O)N1CCOCC1	5	-17	4	x	21121*
COc1ccc(CNc2nc3c(c(=O)n(Cc4ccc(F)cc4)c(=O)n3C)n2C)cc1	u	-5	-1	-1	21752*
CN(C)CCCNC(=O)C[C@H]1C=C[C@H](NC(=O)Cc2cccnc2)[C@H](CO)O1	x	x	x	0	x
CC(=O)c1cccc(NC(=O)NCc2cccnc2)c1	0	-1	0	1	20530*
O=C(NCCCN1CCOCC1)c1ccc(CS(=O)(=O)Cc2ccc(Cl)cc2)o1	-3	-3	-6	x	20919*
C[C@H]1CN([C@@H](C)CO)C(=O)c2cccc(NC(=O)C3CC3)c2O[C@@H]1CN(C)CC1CC1	x	x	x	-2	x
O=C(C[C@@H]1CC[C@@H]2[C@H](COC[C@@H](O)CN2S(=O)(=O)c2ccc(F)cc2)O1)N[C@H]1CCN(Cc2ccccc2)C1	x	x	x	0	x
Cc1ccc(S(=O)(=O)N2CCC(C(=O)N3CCC[C@H]3C(=O)NCc3ccco3)CC2)cc1	-1	-2	0	x	16928*
C=CCn1c(SCc2c(F)cccc2Cl)nnc1-c1ccco1	0	-2	0	x	16837*
CCCc1cc(N2CCCC(C(=O)Nc3cc(Cl)ccc3OC)C2)n2ncnc2n1 (stereo unspecified)	u	1	0	x	16461*
CN(C)/C=C/C(=O)c1cccc(Cl)c1	-1	-4	-5	x	16675*
Cc1noc(C)c1CSc1ccc2ccccc2n1	-2	-1	-2	x	20444*
C/C=C/c1cnc2c(c1)C(=O)N([C@@H](C)CO)C[C@H](C)[C@H](CN(C)C(=O)NC1CCCCC1)O2	x	x	x	-1	x
CC(C)NC(=O)N(C)C[C@@H]1OCCCC[C@H](C)Oc2ccc(NC(=O)CCC(F)(F)F)cc2C(=O)N([C@@H](C)CO)C[C@H]1C	x	x	x	1	x
O=C(c1cccnc1)N1C[C@@H]2[C@H](c3ccccc31)[C@H](CO)N2C(=O)C1CCCC1	x	x	x	1	x
Cc1cc(/C=N/n2cnnc2)c(C)n1-c1ccc(OCc2ccccc2F)cc1	-2	-7	-18	3	11396
